The values that follow come from PubChem BioAssay (EPA / NIEHS).

Active and inactive are the calls of the source. How the source made its calls: active means hit-call score of the fitted dose curve at least 0.9, where 1 is the maximum; inactive means score below 0.9.

A short description of the test: CCTE_Harrill_HTTr_Apoptosis_MCF7: CCTE's 6-hour Apoptosis Assessment for the High-Throughput Transcriptomics (HTTr) Platform, in MCF-7 cells cultured in DMEM + 10% fetal bovine serum, Harrill Lab (AID 2284011). The method in brief: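 High-content imaging of CellEvent Caspase 3/7 Green signal follows a six-hour exposure, with eight concentrations per chemical. MCF-7 cells grown in DMEM plus 10% fetal bovine serum; activity fitted in both directions against DMSO.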
`CC(C)(C)c1ccc(O)cc1`: the result was inactive. Next, `CCOP(=S)(OCC)SCSCC`: “inactive”. On to `c1ccc(OP(Oc2ccccc2)Oc2ccccc2)cc1`, for which the result was inactive. Next, `CCNc1nc(Cl)nc(NC(C)(C)C)n1`: “inactive”; `CCCCCCCc1ccc(O)cc1`: “inactive”. In the case of `CN(C)C(=O)Cl` it was “inactive”. Next, `Cc1ccc2c(c1N)C(=O)c1ccccc1C2=O`: “inactive”; `Clc1ccc(Oc2ccccc2)cc1`: “inactive”. In the case of `CCOc1ccc(C(C)(C)COCc2cccc(Oc3ccccc3)c2)cc1`, the result was inactive. In the case of `FC(F)(F)c1ccc(Cl)cc1`, the result was inactive. On to `Cc1ccc(N)cc1N`, for which the result was inactive. In the case of `ClC(Cl)=C(c1ccc(Cl)cc1)c1ccccc1Cl`, the result was inactive. In the case of `CC(Cl)(Cl)C(=O)O` it was “inactive”; in that of `c1cc2c3c(cccc3c1)CC2`, “inactive”; in that of `COCCOCCO`, “inactive”. For the molecule `Nc1ccc(Sc2ccc(N)cc2)cc1`, the result was inactive. In the case of `CCN(CC)c1ccccc1`, the outcome was inactive. Next, `CCOP(=S)(OCC)SCSc1ccc(Cl)cc1`: “inactive”; `O=P(OCC(Br)CBr)(OCC(Br)CBr)OCC(Br)CBr` (stereo not drawn): “inactive”. Next, `[N-]=[N+]=[N-]`: “inactive”; `CO/N=C(/C(=O)OC)c1ccccc1COc1ccccc1C`: “inactive”; `O=S(=O)(c1ccc(O)cc1)c1ccc(O)cc1`: “inactive”.

Turning to `O=C(O)C1C(C(=O)O)C2(Cl)C(Cl)=C(Cl)C1(Cl)C2(Cl)Cl` (stereo not drawn), the result was inactive.

For the molecule `ClC(Cl)(Cl)c1ccccc1`, the outcome was inactive. On to `ClC1=C(Cl)C2(Cl)C3C(Cl)C(Cl)CC3C1(Cl)C2(Cl)Cl` (stereo not drawn), for which the outcome was inactive.

With `CCCCN(CC)C(=O)SCCC`, the result was inactive. In the case of `CCCCC(CC)COP(=O)(Oc1ccccc1)Oc1ccccc1` (stereo not drawn), the outcome was inactive. As for `CCOP(=S)(Oc1ccc([N+](=O)[O-])cc1)c1ccccc1` (stereo not drawn), the outcome was inactive.
